Each structure is given as a SMILES string. Out of some 1,500 compounds screened, about 920 (61%) were called active. No rule for the calls is given here. So high a share suggests a set chosen from earlier hits. This is one part of the list. Measured potencies and affinities stand elsewhere.

The assay in a line: Vero 76 cell cytotoxicity, dose response, cytotoxicity control for VEEV inhibitor project (AID 588719). Conditions: Vero 76 cells viability, cytotoxicity counter-screen; series mostly up to 25 µM.
`Cc1nn(Cc2c(Cl)cccc2Cl)c(C)c1NC(=O)c1cc(C(C)C)on1`: the result was inactive.
On to `O=c1[nH]c(SCc2nc3c(cnn3-c3ccccc3)c(=O)[nH]2)nc2ccccc12`, for which the molecule was called inactive.
For `CCN(CC)P(=O)(NC(=O)C(Cl)(Cl)Cl)N(CC)CC.[Cl-].[Cl-].[Cl-].[Nd+3]`, the molecule was called inactive.
`Cc1nc(/C(N)=N/OC(=O)c2ccccc2Cl)c(C(F)(F)F)o1`: the call was inactive.
For `C/C(N)=C(/C#N)C(=O)CSc1nnc(-c2ccc(OC(F)F)cc2)o1` the value was “inactive”.
With `COc1ccc(NC(=O)N(C)C[C@H]2Oc3cc(Br)ccc3S(=O)(=O)N([C@H](C)CO)C[C@@H]2C)cc1`, the call was inactive.
As to `Cc1[nH]c(=S)[nH]c(=O)c1Cc1c(O)ccc2ccccc12`, the result was inactive.
As for `CN(C)C1CCc2[nH]c3c(F)cc(F)cc3c2C1` (stereo unspecified), the outcome was inactive.
Consider `COc1ccc2c(c1)c(CCN)c(C)n2Cc1ccccc1`, for which the molecule was called inactive.
For `Cc1ccc2nc(-c3ccc(NS(=O)(=O)c4c(C)n(C)c(=O)n(C)c4=O)cc3)sc2c1` the value was “inactive”; for `COc1cc(NC(=O)C2=C(C)OCCS2)c(Cl)cc1C(=O)NCCCN1CCCC(C)C1` (stereo unspecified), “inactive”; for `Cc1nn2c(NCCN(C)C)c3c(nc2c1-c1ccccc1)CCC3`, “inactive”.
For `CCOC(=O)C(C(=O)OCC)C(c1ccccc1)N1CCN(c2ccccc2)CC1` (stereo unspecified) the value was “inactive”; for `OC1(c2cccs2)CN(c2ccc(Cl)cc2)C2=[N+]1CCCC2` (stereo unspecified), “inactive”; for `Cc1cn([C@H]2C[C@H](O)[C@@H](CCC(=O)NCc3ccc(N(C)C)cc3)O2)c(=O)[nH]c1=O`, “inactive”.
In the case of `CC(C)=CCN1CCN(Cc2nc(C(C)C)cs2)CC1CCO` (stereo unspecified), the call was inactive.
For `O=C1C(=Cc2ccccc2O)SC(=S)N1CCCN1CCOCC1` the value was “inactive”.
For `N=C1C(c2nc(-c3ccc(Cl)cc3)cs2)=C(O)CN1CCCN1CCOCC1` the value was “inactive”; for `COCCNC(=O)CCCn1c(=O)c2cc(OC)c(OC)cc2n(CC(=O)Nc2ccc(C)c(F)c2)c1=O`, “inactive”; for `CC(C)(C)c1cc(NC(=O)c2cc(F)c(F)c(F)c2F)no1`, “inactive”.
Turning to `CCN(Cc1ccncc1)C(=O)c1ccccc1NS(=O)(=O)c1ccc(Br)cc1`, the call was inactive.
For `COc1cc(OC)cc(C(=O)NCCSc2c[nH]c3ccccc23)c1` the value was “inactive”; for `COc1cc(OC)cc(C(=O)NCC(=O)OCC(=O)NC2CCCc3ccccc32)c1` (stereo unspecified), “inactive”; for `O=C(/C=C/c1ccccc1)c1ccccc1`, “inactive”.
As to `Cc1ccc(C(=O)/C=C/c2ccccc2)o1`, the result was inactive.
On to `O=C(COC(=O)c1ccc(O)cc1)Nc1ccc2c(c1)OCO2`, for which the outcome was inactive.
The value for `CCOc1ccccc1OCCC(=O)N1CCN(S(=O)(=O)c2ccccc2[N+](=O)[O-])CC1` was “inactive”; that for `COc1ccc(C(=O)NCC(=O)NCc2ccc3c(c2)OCO3)cc1[N+](=O)[O-]` was “inactive”; that for `CCCOc1ccc(Oc2nc(-c3ccncc3)nc3ccccc23)cc1` was “inactive”.
For `COc1ccccc1[C@]1(C)ON(c2ccccc2C(F)(F)F)C1=O` the value was “inactive”; for `[O-][n+]1onc2c1CCc1[nH]c(-c3ccccc3)nc1-2`, “inactive”; for `COc1ccc(C=CC(=O)c2c(OC)cc(OC)c(OC)c2O)cc1`, “inactive”.
The value for `COc1ccc(/C=C/C(=O)c2cc3cccc(OC)c3oc2=O)cc1` was “inactive”; that for `CCOC(=O)NNc1cc(C(F)(F)F)ccn1` was “inactive”.
Turning to `Cc1ccc(C(=O)Nc2ccccc2SCC2CSc3nc4ccccc4c(=O)n32)cc1` (stereo unspecified), the result was inactive.
For the molecule `COc1cc2c(cc1NC(=O)c1ccc(C(C)(C)C)cc1)CCCC2`, the molecule was called inactive.
For `Cc1ccc(C(C)C)cc1OCC(=O)Nc1nnc(C2CC2)s1` the value was “inactive”; for `O=c1oc2ccccc2cc1-c1csc(Nc2ccc(O)cc2)n1`, “inactive”; for `COc1cccc(NC(=O)c2ncc(Cl)c(Cl)c2Cl)c1`, “inactive”.
For `CCOC(=O)c1ccccc1NC(=O)c1cn(CC)c2nc(C)ccc2c1=O` the value was “inactive”; for `COc1ccc(CCn2c(-c3ccco3)nc3ccccc3c2=O)cc1OC`, “inactive”; for `CCOc1ccccc1C(=O)NC(C(=O)OCn1nnc2ccccc2c1=O)C(C)C` (stereo unspecified), “inactive”.
Consider `CCN1CCN(CCCNC(=O)C2CCCN(c3nc4c(C)cc(C)cc4s3)C2)CC1` (stereo unspecified), for which the result was inactive.
The value for `CCCOc1ccc(C(=O)NNC(=S)NC(=O)c2cc(-c3ccc(Cl)cc3)nc3ccccc23)cc1` was “inactive”; that for `COC(=O)c1c(-c2ccccc2)csc1NC(=O)c1c(-c2ccccc2)noc1C` was “inactive”.
The value for `CCOC(=O)c1c(NC(=O)c2c(-c3ccccc3)noc2C)sc(C)c1-c1ccccc1` was “inactive”; that for `O=C(/C=C/c1cccc([N+](=O)[O-])c1)c1ccc2c(c1)OCCO2` was “inactive”; that for `CN1C/C(=C/c2ccsc2)C(=O)/C(=C/c2ccsc2)C1` was “inactive”.
For `O=C(CC(=O)N/N=C/c1ccc(F)cc1)N/N=C/c1ccc(F)cc1` the value was “inactive”.
As for `O=C(CSC1CN(C(c2ccccc2)c2ccccc2)C1)N/N=C/c1ccc(Cl)cc1Cl`, the outcome was inactive.
The value for `NC(=S)NN=C(c1ccc(F)cc1)C1CC1` was “inactive”; that for `CCCCCCCCCCCCCCCC(O)C(N)CO` (stereo unspecified) was “inactive”.
As for `CN1CCN(C(=O)CCN2C(=O)/C(=C\c3ccc(Cl)cc3Cl)SC2=S)CC1`, the molecule was called inactive.
Turning to `O=C(N1CCOCC1)N1c2ccccc2Sc2ccccc21`, the molecule was called inactive.
For the molecule `NC(=O)c1nsc(C(=O)N(c2ccccc2F)C(C(=O)NCc2ccccc2)c2ccc(O)cc2)c1N` (stereo unspecified), the outcome was inactive.
The value for `COC(=O)c1cc2c(N)c(C(=O)c3ccc(Cl)cc3)sc2nc1C(OC)OC` was “inactive”; that for `COc1cc2cc(C(=O)N3CC(COS(C)(=O)=O)c4ccc(O)cc43)[nH]c2c(OC)c1OC` (stereo unspecified) was “inactive”.
For `COC(=O)c1ccc(/C=C2/SC(=S)N(CCC(=O)N3CCOCC3)C2=O)cc1` the value was “inactive”; for `O=C(O)c1ccccc1Nc1ccc(OC(F)F)cc1`, “inactive”; for `COc1cc2[nH]c3c(N4CCN(c5ccccn5)CC4)ncnc3c2cc1OC`, “inactive”.
For `Cc1cc(-c2ccccc2)nc(N2CCN(c3ccccn3)CC2)n1` the value was “inactive”; for `Cc1nc2ccccc2nc(C)c1=NOCc1cccc(F)c1`, “inactive”.
Consider `Cc1ccc2oc(C(F)(F)C(F)F)cc(=O)c2c1`, for which the molecule was called inactive.
As for `O=C(OCc1cn([C@@H]2C[C@H](c3ccc(Cl)cc3)N(C(=O)c3cccs3)C[C@H]2O)nn1)c1ccccc1`, the result was inactive.
In the case of `COCCNCC(=O)NC12CC3CC(CC(C3)C1)C2`, the molecule was classed as inactive.
As to `CC(OCCN(C)C)C(=O)C12CC3CC(CC(C3)C1)C2` (stereo unspecified), the outcome was inactive.

For the origin of these results see PubChem BioAssay AID588719 (Southern Research Specialized Biocontainment Screening …, 2011).
